{"source": "the supplement of paper PMC4840960", "note": "Counter-ions that a name gives are not always drawn. ± gives the standard deviation of the averaged measurements."}
{"system": "E18 rat cortical neuron-glia co-culture", "test": "fiber score / MBP score (myelination specific beyond OL differentiation) (ratio); higher = more myelination-specific MBP alignment", "conditions": "1 µM; treatment time: 8 days (DIV5-DIV13)", "method_in_brief": "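The measure is the ratio of fiber score to MBP score, where fiber score is continuous MBP fiber length per Olig2+ nucleus and MBP score is thresholded MBP area × intensity per Olig2+ nucleus. Primary E18 rat cortical co-cultures received library compounds at 1 or 5 µM in myelination medium from DIV5 to DIV13, then were fixed in 4 % paraformaldehyde and stained for MBP, Olig2 and DAPI before analysis of four 10X fields per well in duplicate wells.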"}
{"smiles": "CCCCCNC(=N)N/N=C/c1c[nH]c2ccc(OC)cc12", "note": "[Tegaserod]", "fiber score / MBP score": 0.56}
{"smiles": "Cc1ccc(O)c([C@H](CCN(C(C)C)C(C)C)c2ccccc2)c1", "note": "[Tolterodine]", "fiber score / MBP score": 0.747}
{"smiles": "Cc1cccc(CN2CCN(C(c3ccccc3)c3ccc(Cl)cc3)CC2)c1", "note": "(stereo not drawn) [Meclizine]", "fiber score / MBP score": 0.439}
{"smiles": "CCc1c2c(nc3ccc(OC(=O)N4CCC(N5CCCCC5)CC4)cc13)-c1cc3c(c(=O)n1C2)COC(=O)[C@]3(O)CC", "note": "[Irinotecan]", "fiber score / MBP score": 2.03}
{"smiles": "CC(C)c1ccc2c(c1)c(SC(C)(C)C)c(CC(C)(C)C(=O)O)n2Cc1ccc(Cl)cc1", "fiber score / MBP score": 1.1}
{"smiles": "CC/C(=C(\\c1ccccc1)c1ccc(OCCN(C)C)cc1)c1ccccc1", "note": "[Tamoxifen]", "fiber score / MBP score": 0.507}
{"smiles": "O=c1[nH]cc(F)c(=O)[nH]1", "note": "[5-Fluorouracil]", "fiber score / MBP score": 1.24}
{"smiles": "C[C@@H]1C[C@H]2[C@@H]3CCC4=CC(=O)C=C[C@]4(C)[C@@]3(F)[C@@H](O)C[C@]2(C)[C@@]1(O)C(=O)CO", "note": "[Dexamethasone]", "fiber score / MBP score": 0.824}
{"smiles": "Cc1cccc(C)c1NC(=O)C(C)N", "note": "(stereo not drawn) [Tocainide]", "fiber score / MBP score": 0.776}
{"smiles": "O=c1c(-c2ccccc2)c1-c1ccccc1", "note": "[Diphenylcyclopropenone]", "fiber score / MBP score": 0.809}
{"smiles": "Nc1nc(O)c2ncn(CCC(CO)CO)c2n1", "note": "[Penciclovir]", "fiber score / MBP score": 0.784}
{"smiles": "NNCCc1ccccc1", "note": "[Phenelzine]", "fiber score / MBP score": "0.849 ± 0.21"}
{"smiles": "CCCCc1nc(Cl)c(CO)n1Cc1ccc(-c2ccccc2-c2nnn[nH]2)cc1", "note": "[Losartan]", "fiber score / MBP score": 0.8}
{"smiles": "CN(CCOc1ccc(CC2SC(=O)NC2=O)cc1)c1ccccn1", "note": "(stereo not drawn) [Rosiglitazone maleate]", "fiber score / MBP score": "0.752 ± 0.037"}
{"smiles": "CSc1ccc2c(c1)N(CCC1CCCCN1C)c1ccccc1S2", "note": "(stereo not drawn) [Thioridazine]", "fiber score / MBP score": 0.479}
{"smiles": "Clc1ccc(CO/N=C(\\Cn2ccnc2)c2ccc(Cl)cc2Cl)c(Cl)c1", "note": "[Oxiconazole]", "fiber score / MBP score": 0.501}
{"smiles": "CN(C/C=C/C#CC(C)(C)C)Cc1cccc2ccccc12", "note": "[Terbinafine]", "fiber score / MBP score": 0.788}
{"smiles": "OCCN1CCN(CCCN2c3ccccc3Sc3ccc(C(F)(F)F)cc32)CC1", "note": "[Fluphenazine]", "fiber score / MBP score": 0.784}
{"smiles": "Cc1c(C(=O)NN2CCCCC2)nn(-c2ccc(Cl)cc2Cl)c1-c1ccc(I)cc1", "fiber score / MBP score": 0.94}
{"smiles": "C[C@@H]1CN(CCCn2c3ccccc3c3ccccc32)C[C@H](C)N1", "note": "[Rimcazole]", "fiber score / MBP score": 0.507}
{"smiles": "CN1CCN(CCCN2c3ccccc3Sc3ccc(C(F)(F)F)cc32)CC1", "note": "[Trifluoperazine]", "fiber score / MBP score": 0.177}
{"system": "E18 rat cortical neuron-glia co-culture", "test": "myelination (MBP fiber length per Olig2+ nucleus), % of 1 µM DAPT response (DMSO = 0) (% of DAPT); higher = more myelination, active = 50 or more", "conditions": "1 µM; treatment time: 8 days (DIV5-DIV13)", "method_in_brief": "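The myelination value was the continuous straight MBP fiber length per Olig2+ nucleus, scaled between 0.1 % DMSO (0) and a 1 µM positive control (100). It was measured in primary E18 rat cortical co-cultures treated with library compounds at 1 or 5 µM in myelination medium from DIV5 through DIV13. Cells were fixed in 4 % paraformaldehyde and stained for MBP, Olig2 and DAPI, and four 10X fields per well were imaged in duplicate wells.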"}
{"smiles": "Cc1c2oc3c(C)ccc(C(=O)N[C@@H]4C(=O)N[C@H](C(C)C)C(=O)N5CCC[C@H]5C(=O)N(C)CC(=O)N(C)[C@@H](C(C)C)C(=O)O[C@@H]4C)c3nc-2c(C(=O)N[C@@H]2C(=O)N[C@H](C(C)C)C(=O)N3CCC[C@H]3C(=O)N(C)CC(=O)N(C)[C@@H](C(C)C)C(=O)O[C@@H]2C)c(N)c1=O", "note": "[Dactinomycin]", "myelination": "< -33.5 (inactive)"}
{"smiles": "CN1CCN(C2=Nc3cc(Cl)ccc3Nc3ccccc32)CC1", "note": "[Clozapine]", "myelination": "-14.8 (inactive)"}
{"smiles": "COC(=O)C1=C(C)NC(C)=C(C(=O)OCC(C)C)C1c1ccccc1[N+](=O)[O-]", "note": "(stereo not drawn) [Nisoldipine]", "myelination": "-11.1 (inactive)"}
{"smiles": "CC(C)(C)NC(=O)[C@@H]1C[C@@H]2CCCC[C@@H]2CN1C[C@@H](O)[C@H](Cc1ccccc1)NC(=O)[C@H](CC(N)=O)NC(=O)c1ccc2ccccc2n1", "note": "[Saquinavir]", "myelination": "3.19 (inactive)"}
{"smiles": "COc1cccc2c1C(=O)c1c(O)c3c(c(O)c1C2=O)C[C@@](O)(C(=O)CO)C[C@@H]3O[C@H]1C[C@H](N)[C@H](O)[C@H](C)O1", "note": "[Adriamycin]", "myelination": "< -51.2 (inactive)"}
{"smiles": "c1ccc(CC2=NCCN2)cc1", "note": "[Tolazoline]", "myelination": "-13.6 (inactive)"}
{"smiles": "CC=CC(=O)N(CC)c1ccccc1C", "note": "[Crotamiton]", "myelination": "-16.8 (inactive)"}
{"smiles": "OCCN1CCN(CCCN2c3ccccc3Sc3ccc(Cl)cc32)CC1", "note": "[Perphenazine]", "myelination": "-21.7 (inactive)"}
{"smiles": "CC(C)(O)c1ccccc1CC[C@@H](SCC1(CC(=O)O)CC1)c1cccc(/C=C/c2ccc3ccc(Cl)cc3n2)c1", "note": "[Montelukast]", "myelination": "-10.2 (inactive)"}
{"smiles": "CNCCC(Oc1ccc(C(F)(F)F)cc1)c1ccccc1", "note": "(stereo not drawn) [Fluoxetine hydrochloride]", "myelination": "-1.16 (inactive)"}
{"smiles": "Oc1c(Cl)cc(Cl)c2cccnc12", "note": "[Chloroxine]", "myelination": "-4.18 (inactive)"}
{"smiles": "O=c1c(O[C@@H]2O[C@H](CO)[C@H](O)[C@H](O)[C@H]2O)c(-c2ccc(O)c(O)c2)oc2cc(O)cc(O)c12", "note": "[Hyperoside]", "myelination": "-69.1 (inactive)"}
{"smiles": "CN(C)CCOc1ccc(/C(=C(/CCCl)c2ccccc2)c2ccccc2)cc1", "note": "[Toremifene]", "myelination": "3.19 (inactive)"}
{"smiles": "C=C(CC)C(=O)c1ccc(OCC(=O)O)c(Cl)c1Cl", "note": "[Ethacrynic Acid]", "myelination": "32.2 (inactive)"}
{"smiles": "C=CCc1ccc(O)c(-c2ccc(O)c(CC=C)c2)c1", "note": "[Honokiol]", "myelination": "-2.87 (inactive)"}
{"smiles": "CCCCCNC(=N)N/N=C/c1c[nH]c2ccc(OC)cc12", "note": "[Tegaserod]", "myelination": "-17.1 (inactive)"}
{"smiles": "Cc1ccc(O)c([C@H](CCN(C(C)C)C(C)C)c2ccccc2)c1", "note": "[Tolterodine]", "myelination": "-15.9 (inactive)"}
{"smiles": "Cc1cccc(CN2CCN(C(c3ccccc3)c3ccc(Cl)cc3)CC2)c1", "note": "(stereo not drawn) [Meclizine]", "myelination": "-29.8 (inactive)"}
{"smiles": "CCc1c2c(nc3ccc(OC(=O)N4CCC(N5CCCCC5)CC4)cc13)-c1cc3c(c(=O)n1C2)COC(=O)[C@]3(O)CC", "note": "[Irinotecan]", "myelination": "255 (active)"}
{"smiles": "CN1[C@@H]2CC[C@H]1C[C@@H](OC(c1ccccc1)c1ccccc1)C2", "note": "[Benzatropine]", "myelination": "< -84.9 (inactive)"}
{"smiles": "CC(C)c1ccc2c(c1)c(SC(C)(C)C)c(CC(C)(C)C(=O)O)n2Cc1ccc(Cl)cc1", "myelination": "-5.83 (inactive)"}
{"smiles": "CC/C(=C(\\c1ccccc1)c1ccc(OCCN(C)C)cc1)c1ccccc1", "note": "[Tamoxifen]", "myelination": "-18.7 (inactive)"}
{"smiles": "O=c1[nH]cc(F)c(=O)[nH]1", "note": "[5-Fluorouracil]", "myelination": 174}
{"smiles": "C[C@@H]1C[C@H]2[C@@H]3CCC4=CC(=O)C=C[C@]4(C)[C@@]3(F)[C@@H](O)C[C@]2(C)[C@@]1(O)C(=O)CO", "note": "[Dexamethasone]", "myelination": "-36.6 (inactive)"}
{"smiles": "Cc1cccc(C)c1NC(=O)C(C)N", "note": "(stereo not drawn) [Tocainide]", "myelination": "-15 (inactive)"}
{"smiles": "O=c1c(-c2ccccc2)c1-c1ccccc1", "note": "[Diphenylcyclopropenone]", "myelination": "-43.4 (inactive)"}
{"smiles": "Nc1nc(O)c2ncn(CCC(CO)CO)c2n1", "note": "[Penciclovir]", "myelination": "3 (inactive)"}
{"smiles": "NNCCc1ccccc1", "note": "[Phenelzine]", "myelination": "-25.5 (inactive)"}
{"smiles": "CCCCc1nc(Cl)c(CO)n1Cc1ccc(-c2ccccc2-c2nnn[nH]2)cc1", "note": "[Losartan]", "myelination": "-14.1 (inactive)"}
{"smiles": "CN(CCOc1ccc(CC2SC(=O)NC2=O)cc1)c1ccccn1", "note": "(stereo not drawn) [Rosiglitazone maleate]", "myelination": "-26.2 (inactive)"}
{"smiles": "CSc1ccc2c(c1)N(CCC1CCCCN1C)c1ccccc1S2", "note": "(stereo not drawn) [Thioridazine]", "myelination": "-11.4 (inactive)"}
{"smiles": "Clc1ccc(CO/N=C(\\Cn2ccnc2)c2ccc(Cl)cc2Cl)c(Cl)c1", "note": "[Oxiconazole]", "myelination": "-25.1 (inactive)"}
{"smiles": "CN(C/C=C/C#CC(C)(C)C)Cc1cccc2ccccc12", "note": "[Terbinafine]", "myelination": "-6.59 (inactive)"}
{"smiles": "OCCN1CCN(CCCN2c3ccccc3Sc3ccc(C(F)(F)F)cc32)CC1", "note": "[Fluphenazine]", "myelination": "3 (inactive)"}
{"smiles": "Cc1c(C(=O)NN2CCCCC2)nn(-c2ccc(Cl)cc2Cl)c1-c1ccc(I)cc1", "myelination": "17.6 (inactive)"}
{"smiles": "C[C@@H]1CN(CCCn2c3ccccc3c3ccccc32)C[C@H](C)N1", "note": "[Rimcazole]", "myelination": "-12.2 (inactive)"}
{"smiles": "CN1CCN(CCCN2c3ccccc3Sc3ccc(C(F)(F)F)cc32)CC1", "note": "[Trifluoperazine]", "myelination": "-80.1 (inactive)"}
